PubChem BioAssay (EPA / NIEHS)
Calls of active or inactive are those of the source. How the source made its calls: active means hit-call score of the fitted dose curve at least 0.9, where 1 is the maximum; inactive means score below 0.9.

biological target: Nuclear respiratory factor 1 (Homo sapiens) (UniProt Q16656); assay: ATG_NRF1_CIS: Attagene CIS-FACTORIAL HepG2 Assay for human Nuclear Respiratory Factor 1 (NRF1) Orphan Gene (AID 2282987); details: HepG2 NRF1 cis-element reporter, Attagene multiplex; actives raise or lower the signal
Description: ATG_CIS is a cell-based, multiplexed-readout assay that uses HepG2, a human liver cell line, with measurements taken at 24 hours after chemical dosing in a 24-well plate.ATG_NRF1_CIS is one of 52 assay component(s) measured or calculated from the ATG_CIS assay. It is designed to make measurements of mRNA induction, a form of inducible reporter, as detected with fluorescence intensity signals by Reverse transcription polymerase chain reaction (RT-PCR) and Capillary electrophoresis technology.Data from the assay component ATG_NRF1_CIS was analyzed into 1 assay endpoint. This assay endpoint, ATG_NRF1_CIS, was analyzed with bidirectional fitting relative to DMSO as the negative control and baseline of activity. Using a type of inducible reporter, measures of mRNA for gain or loss-of-signal activity can be used to understand the reporter gene at the transcription factor-level as they relate to the gene NRF1. Furthermore, this assay endpoint can be referred to as a primary readout, because this assay has produced multiple assay endpoints where this one serves a reporter gene function. To generalize the intended target to other relatable targets, this assay endpoint is annotated to the dna binding intended target family, where the subfamily is nuclear respiratory factors.
Human liver HepG2 cells are transiently transfected with multiple reporter transcription units (MRTUs) in 6-well plates using FuGene 6 reagent (Roche; 3 ml FuGene/1 mg DNA). The MRTU constructs are regulated by a cis-regulating element (promoter). […] A major difference between the CIS and TRANS system is that in CIS activities of endogenous TFs are measured, whereas the TRANS assay evaluates changes in activities of exogenous, chimeric NR-Gal4 proteins. […] At the end of 24 hour incubation, total RNA was isolated using TriZol reagent (Invitrogen). The isolated RNA is then reverse-transcribed using oligo(dT) primer and Mo-MLV reverse transcriptase (Invitrogen) with DNAse I (Ambion) treatment for 30 min. The one-tenth of the produced cDNA was amplified by PCR using Taq DNA polymerase (Invitrogen) and two reporter sequence-specific primers. The PCR products were fluorescently labeled by primer extension with 6-arboxyfluorescein (6-FAM) 5'-labeled reporter sequence-specific primer (2 min at 95 C, 20 s at 68 C and 10 min at 72 C) and these products were digested with 5U of HpaI (New England Biolabs) for 2h at 37 C. The fragments were purified using Qiaquick PCR columns (Qiagen), analyzed on an ABI 3130xL genetic analyzer (Applied Biosystems) with peak positions identified by using a set of X-rhodamine (ROX)-labeled MapMarker1000 molecular weight standards (BioVentures). The raw capillary electrophoresis data was processed using Attagraph software (Attagene).

Sequence of Nuclear respiratory factor 1 (Homo sapiens) (Q16656 whole entry, looked up): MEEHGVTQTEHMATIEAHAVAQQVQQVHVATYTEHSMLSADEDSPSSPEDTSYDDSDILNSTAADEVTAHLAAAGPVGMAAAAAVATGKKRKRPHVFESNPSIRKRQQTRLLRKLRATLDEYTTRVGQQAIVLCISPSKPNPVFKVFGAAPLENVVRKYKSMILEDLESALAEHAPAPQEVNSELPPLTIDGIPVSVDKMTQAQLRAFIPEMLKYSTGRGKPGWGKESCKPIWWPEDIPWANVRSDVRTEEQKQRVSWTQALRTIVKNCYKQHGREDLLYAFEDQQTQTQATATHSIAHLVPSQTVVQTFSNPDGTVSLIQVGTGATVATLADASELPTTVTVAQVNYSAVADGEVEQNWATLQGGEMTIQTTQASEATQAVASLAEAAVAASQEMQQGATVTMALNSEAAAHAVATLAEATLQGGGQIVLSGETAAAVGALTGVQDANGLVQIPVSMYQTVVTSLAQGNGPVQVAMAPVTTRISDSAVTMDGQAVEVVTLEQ

**Q.** How did the outcome turn out when `CCCCCCCCC(=O)NCc1ccc(O)c(OC)c1` was run?
**A.** The outcome was “inactive”.

**Q.** `Cc1cc(Cl)ccc1O[C@H](C)C(=O)O` was tested. Which outcome did it give?
**A.** The outcome was “inactive”.

**Q.** For `COP(=S)(OC)Oc1ccc(S(=O)(=O)N(C)C)cc1`, which outcome is on record?
**A.** Its outcome is “inactive”.

**Q.** For `CC(C)c1ccc(CO)cc1`, which outcome is on record?
**A.** The outcome was “inactive”.

**Q.** `O=S(=O)(c1ccc(Cl)cc1)c1ccc(Cl)cc1` was tested. Which outcome did it give?
**A.** Its outcome is “inactive”.

**Q.** With `COP(=O)(OC)O/C(=C\Cl)c1cc(Cl)c(Cl)cc1Cl` as the molecule, how does the AC50 read?
**A.** Its AC50 is 66.2 µM (active).

**Q.** Which outcome does the source give for `Clc1ccc(COC(Cn2ccnc2)c2ccc(Cl)cc2Cl)cc1` (stereo not given) here?
**A.** Its outcome is “inactive”.

**Q.** How did the outcome turn out when `CCOP(=S)(OCC)SCCS(=O)(=O)CC` was run?
**A.** Its outcome is “inactive”.

**Q.** How did the outcome turn out when `CCC1(c2ccc(N)cc2)CCC(=O)NC1=O` (stereo not given) was run?
**A.** Its outcome is “inactive”.

**Q.** With `C[C@H]1CCCC(=O)CCC/C=C/c2cc(O)cc(O)c2C(=O)O1` as the molecule, how does the AC50 read?
**A.** The AC50 was 39.4 µM (active).

**Q.** For `Cc1cc(=O)[nH]o1`, which outcome is on record?
**A.** The outcome was “inactive”.

**Q.** Which outcome does the source give for `CCc1ccccc1N` here?
**A.** The outcome was “inactive”.

**Q.** How did the outcome turn out when `CC1CN1P(=O)(N1CC1C)N1CC1C` (stereo not given) was run?
**A.** The outcome was “inactive”.

**Q.** With `CCOC(=O)/C=C(C)/C=C/C[C@@H](C)CCCC(C)C` as the molecule, how does the AC50 read?
**A.** The AC50 was 65.2 µM (active).

**Q.** For `O=C1CCCN1`, which outcome is on record?
**A.** The outcome was “inactive”.

**Q.** With `O=[N+]([O-])c1c(Cl)c(Cl)cc(Cl)c1Cl` as the molecule, how does the outcome read?
**A.** Its outcome is “inactive”.

**Q.** For `CC(C)(c1ccccc1)c1ccc(O)c(C(C)(C)c2ccccc2)c1`, which AC50 is on record?
**A.** The AC50 was 6.39 µM (active).

**Q.** For `C[C@H]1O[C@@H](O[C@H]2[C@@H](O)C[C@H](O[C@H]3[C@@H](O)C[C@H](O[C@H]4CC[C@@]5(C)[C@H](CC[C@@H]6[C@@H]5CC[C@]5(C)[C@@H](C7=CC(=O)OC7)CC[C@]65O)C4)O[C@@H]3C)O[C@@H]2C)C[C@H](O)[C@@H]1O`, which outcome is on record?
**A.** Its outcome is “inactive”.

**Q.** For `C=CC(=O)OCCCCCC(C)C`, which outcome is on record?
**A.** Its outcome is “inactive”.

**Q.** For `CCOC(=O)CP(=O)(OCC)OCC`, which outcome is on record?
**A.** Its outcome is “inactive”.

**Q.** How did the outcome turn out when `COc1cc2c(cc1OC)[C@@]13CCN4CC5=CCO[C@H]6CC(=O)N2[C@H]1[C@H]6[C@H]5C[C@H]43` was run?
**A.** The outcome was “inactive”.

**Q.** With `CC(C)CCCCCCOC(=O)c1ccccc1C(=O)OCCCCCCC(C)C` as the molecule, how does the outcome read?
**A.** The outcome was “inactive”.

**Q.** How did the outcome turn out when `C=CCc1ccc(OC)cc1` was run?
**A.** The outcome was “inactive”.

**Q.** With `COc1ccc(C=O)cc1OC` as the molecule, how does the outcome read?
**A.** The outcome was “inactive”.

**Q.** For `O=[N+]([O-])c1ccc2c3c(cccc13)CC2`, which outcome is on record?
**A.** Its outcome is “inactive”.

**Q.** Which outcome does the source give for `C=CC#N` here?
**A.** The outcome was “inactive”.

**Q.** How did the outcome turn out when `O=CC=O` was run?
**A.** The outcome was “inactive”.

**Q.** How did the outcome turn out when `Nc1cccc(Cl)c1` was run?
**A.** The outcome was “inactive”.

**Q.** For `Cl/C=C/Cl`, which outcome is on record?
**A.** Its outcome is “inactive”.

**Q.** For `O=C/C=C/c1ccccc1`, which outcome is on record?
**A.** The outcome was “inactive”.

**Q.** For `C[C@@H]1C[C@@H]([C@H](O)CC2CC(=O)NC(=O)C2)C(=O)[C@@H](C)C1`, which outcome is on record?
**A.** Its outcome is “inactive”.

**Q.** `OCC(O)CCl` (stereo not given) was tested. Which outcome did it give?
**A.** The outcome was “inactive”.

**Q.** For `CCCCCCCCCl`, which outcome is on record?
**A.** Its outcome is “inactive”.

**Q.** With `Cc1ccc(N)cc1Cl` as the molecule, how does the outcome read?
**A.** The outcome was “inactive”.

**Q.** Which outcome does the source give for `COc1ccc(OC)c(C=O)c1` here?
**A.** The outcome was “inactive”.

**Q.** How did the outcome turn out when `C[C@@H](Oc1ccc(Cl)cc1Cl)C(=O)O` was run?
**A.** Its outcome is “inactive”.

**Q.** Which outcome does the source give for `CC(=O)C(Cl)C(=O)N(C)C` (stereo not given) here?
**A.** Its outcome is “inactive”.

**Q.** For `CC(C#N)CCC#N` (stereo not given), which outcome is on record?
**A.** The outcome was “inactive”.

**Q.** Which outcome does the source give for `CC(=O)c1cc(C(C)(C)C)cc2c1CCC2(C)C` here?
**A.** The outcome was “inactive”.

**Q.** Which outcome does the source give for `Cc1ccccc1C(=O)Nc1cccc(OC(C)C)c1` here?
**A.** The outcome was “inactive”.
